Source: PubChem BioAssay (EPA / NIEHS)
Activity calls are given as the source filed them. Rule for the calls: active = hit-call score of the fitted dose curve at least 0.9, where 1 is the maximum; inactive = score below 0.9.

Tests used:
[1] = ATG_CRE_CIS: Attagene CIS-FACTORIAL HepG2 Assay for human cAMP Responsive Element (CRE) binding protein 3 (AID 2282926); settings: HepG2 CRE cis-reporter, Attagene multiplexed mRNA; actives raise or lower the signal
Method in brief: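 Transfected HepG2 were treated for 24 hours, then RNA was extracted and reporter cDNA amplified with sequence-specific primers. Labelled fragments were separated by capillary electrophoresis, and the CRE signal was fitted bidirectionally with DMSO as baseline.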

[2] = target: CCAAT/enhancer-binding protein beta (Homo sapiens) (UniProt P17676); assay: ATG_C_EBP_CIS: Attagene CIS-FACTORIAL HepG2 Assay for human CCAAT/Enhancer Binding Protein (C/EBP) beta (AID 2282927); settings: HepG2 Attagene cis-factorial transcription factor reporter; actives raise or lower the signal
Chain of CCAAT/enhancer-binding protein beta (Homo sapiens) (P17676 whole entry, looked up): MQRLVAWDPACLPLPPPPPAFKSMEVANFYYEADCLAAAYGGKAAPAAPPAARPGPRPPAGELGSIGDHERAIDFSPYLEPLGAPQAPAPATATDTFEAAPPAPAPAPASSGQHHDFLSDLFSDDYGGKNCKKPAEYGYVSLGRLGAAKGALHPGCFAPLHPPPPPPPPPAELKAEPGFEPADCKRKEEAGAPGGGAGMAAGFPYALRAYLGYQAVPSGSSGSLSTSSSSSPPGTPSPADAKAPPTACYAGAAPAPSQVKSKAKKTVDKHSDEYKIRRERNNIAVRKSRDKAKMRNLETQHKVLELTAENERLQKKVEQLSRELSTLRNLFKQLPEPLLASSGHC
Method in brief: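 Transiently transfected HepG2 (MRTU library, endogenous TF-driven promoters); 24 h dosing; total RNA → oligo(dT) RT → PCR → 6-FAM primer extension → HpaI digest → CE; fit bidirectionally vs DMSO.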

[3] = ATG_CMV_CIS: Attagene CIS-FACTORIAL HepG2 Assay for human CMV (Internal Marker) (AID 2282928); settings: HepG2 CMV promoter reporter, transcription factor profiling; actives raise or lower the signal;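 note: endpoint acts as a background internal control marker rather than a target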
Method in brief: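 CMV internal-marker background readout in transiently transfected HepG2 cells bearing cis-regulated reporter units. Reporter mRNA is measured 24 h after dosing by RT-PCR and capillary electrophoresis, with bidirectional fitting against DMSO.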

[4] = ATG_DR4_LXR_CIS: Attagene CIS-FACTORIAL HepG2 Assay for human Liver X Receptor (LXR), DR4 submotif (AID 2282929); settings: HepG2 Attagene DR4 cis-reporter, mRNA transcription; actives raise or lower the signal
Method in brief: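 HepG2 cells transiently transfected with cis-promoter-driven multiplexed reporter units (DR4 element) were dosed for 24 h. Reporter mRNA was quantified by RT-PCR, fluorescent primer extension, HpaI digestion and capillary electrophoresis; bidirectional fitting versus DMSO baseline.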

[5] = target: Aryl hydrocarbon receptor (Homo sapiens) (UniProt P35869); assay: ATG_Ahr_CIS: Attagene CIS-FACTORIAL HepG2 Assay for human Aryl Hydrocarbon Receptor (Ahr) (AID 2282930); settings: HepG2 AhR cis-factorial reporter transcription; actives raise or lower the signal
Chain of Aryl hydrocarbon receptor (Homo sapiens) (P35869 whole entry, looked up): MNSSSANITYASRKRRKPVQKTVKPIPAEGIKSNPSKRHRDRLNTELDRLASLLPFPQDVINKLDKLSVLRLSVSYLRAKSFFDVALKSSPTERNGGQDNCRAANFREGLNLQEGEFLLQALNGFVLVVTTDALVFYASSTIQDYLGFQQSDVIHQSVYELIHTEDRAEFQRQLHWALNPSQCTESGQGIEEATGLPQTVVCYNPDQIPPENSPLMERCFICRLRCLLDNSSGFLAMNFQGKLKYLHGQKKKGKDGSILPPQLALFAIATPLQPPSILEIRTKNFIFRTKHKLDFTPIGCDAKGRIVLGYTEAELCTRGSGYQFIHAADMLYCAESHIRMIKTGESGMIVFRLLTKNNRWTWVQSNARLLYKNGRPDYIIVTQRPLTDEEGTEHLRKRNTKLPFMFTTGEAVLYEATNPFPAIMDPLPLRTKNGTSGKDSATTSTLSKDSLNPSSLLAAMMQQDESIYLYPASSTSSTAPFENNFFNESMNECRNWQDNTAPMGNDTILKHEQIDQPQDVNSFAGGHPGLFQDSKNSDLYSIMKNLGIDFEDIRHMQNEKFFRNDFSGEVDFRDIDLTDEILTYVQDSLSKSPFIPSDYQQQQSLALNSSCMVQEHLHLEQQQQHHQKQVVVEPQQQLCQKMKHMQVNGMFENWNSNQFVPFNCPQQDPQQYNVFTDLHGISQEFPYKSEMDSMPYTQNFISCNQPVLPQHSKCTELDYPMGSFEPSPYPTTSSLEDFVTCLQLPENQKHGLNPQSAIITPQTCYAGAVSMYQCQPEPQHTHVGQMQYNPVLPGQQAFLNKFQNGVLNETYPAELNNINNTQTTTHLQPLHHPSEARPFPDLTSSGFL
Method in brief: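 Read-out: reporter mRNA quantified by RT-PCR with fluorescent primer extension and capillary electrophoresis. Human HepG2 liver cells carried transfected cis-promoter reporter units and were exposed to chemical for 24 h; gain or loss fitted relative to DMSO.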

[6] = ATG_AP_1_CIS: Attagene CIS-FACTORIAL HepG2 Assay for human Activator Protein 1 (AP-1) (AID 2282931); settings: HepG2 Attagene cis-factorial AP-1 reporter mRNA; actives raise or lower the signal
Method in brief: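 HepG2 cells transiently transfected with cis-element-driven multiplex reporter units; 24 h compound exposure. Reporter mRNA quantified by RT-PCR, FAM-labelled fragments resolved by capillary electrophoresis; bidirectional fit versus DMSO baseline.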

[7] = ATG_AP_2_CIS: Attagene CIS-FACTORIAL HepG2 Assay for human Activator Protein 2 (AP-2) (AID 2282932); settings: HepG2 AP-2 cis-reporter, Attagene transcription factor profiling; actives raise or lower the signal
Method in brief: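 Multiplexed mRNA reporter assay in HepG2: cis-regulated units report endogenous factor activity after 24 h treatment. Fluorescence from capillary electrophoresis of RT-PCR products gives the signal, with DMSO as baseline.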

[8] = ATG_BRE_CIS: Attagene CIS-FACTORIAL HepG2 Assay for human Bone Morphogenetic Protein (BMP) Response Element (BRE) (AID 2282933); settings: HepG2 BMP response element reporter, Attagene transcription factor profiling; actives raise or lower the signal
Method in brief: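 Endogenous transcription factor activity at a BMP response element was monitored in transfected HepG2 cells 24 h after dosing. Fluorescent RT-PCR products were resolved by capillary electrophoresis, and activity was fitted in both directions versus DMSO.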

[9] = target: Retinoic acid receptor alpha (Homo sapiens) (UniProt P10276); assay: ATG_DR5_RAR_CIS: Attagene CIS-FACTORIAL HepG2 Assay for human Retinoic Acid Receptor Alpha (RARE), DR5 submotif (AID 2282934); settings: HepG2 Attagene cis-factorial RARE DR5 reporter, mRNA; actives raise or lower the signal;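 for AC50: reporter responds to endogenous RAR alpha beta and gamma in HepG2 not RARA alone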
Chain of Retinoic acid receptor alpha (Homo sapiens) (P10276 whole entry, looked up): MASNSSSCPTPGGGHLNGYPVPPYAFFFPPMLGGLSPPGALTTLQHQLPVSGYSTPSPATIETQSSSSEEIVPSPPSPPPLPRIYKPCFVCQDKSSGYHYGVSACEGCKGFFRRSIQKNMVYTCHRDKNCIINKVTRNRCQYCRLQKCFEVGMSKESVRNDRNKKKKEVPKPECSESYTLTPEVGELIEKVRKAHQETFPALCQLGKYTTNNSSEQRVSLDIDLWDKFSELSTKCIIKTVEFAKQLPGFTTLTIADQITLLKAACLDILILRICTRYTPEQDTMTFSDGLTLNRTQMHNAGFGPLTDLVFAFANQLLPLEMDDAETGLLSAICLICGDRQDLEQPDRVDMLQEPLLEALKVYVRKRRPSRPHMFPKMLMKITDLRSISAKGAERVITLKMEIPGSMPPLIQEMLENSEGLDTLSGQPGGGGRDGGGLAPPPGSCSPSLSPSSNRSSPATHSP
Method in brief: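 Read-out: DR5-driven reporter transcript measured by RT-PCR, 6-FAM primer extension, HpaI digest and capillary electrophoresis. Human HepG2 liver cells carry transiently transfected cis-element reporter constructs; dosing lasts 24 h. Gain or loss of signal fitted against DMSO baseline.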

[10] = target: Transcription factor E2F1 (Homo sapiens) (UniProt Q01094); assay: ATG_E2F_CIS: Attagene CIS-FACTORIAL HepG2 Assay for human E2F Transcription Factor 1 (AID 2282935); settings: HepG2 Attagene cis-reporter, E2F reporter RNA transcripts; actives raise or lower the signal
Chain of Transcription factor E2F1 (Homo sapiens) (Q01094 whole entry, looked up): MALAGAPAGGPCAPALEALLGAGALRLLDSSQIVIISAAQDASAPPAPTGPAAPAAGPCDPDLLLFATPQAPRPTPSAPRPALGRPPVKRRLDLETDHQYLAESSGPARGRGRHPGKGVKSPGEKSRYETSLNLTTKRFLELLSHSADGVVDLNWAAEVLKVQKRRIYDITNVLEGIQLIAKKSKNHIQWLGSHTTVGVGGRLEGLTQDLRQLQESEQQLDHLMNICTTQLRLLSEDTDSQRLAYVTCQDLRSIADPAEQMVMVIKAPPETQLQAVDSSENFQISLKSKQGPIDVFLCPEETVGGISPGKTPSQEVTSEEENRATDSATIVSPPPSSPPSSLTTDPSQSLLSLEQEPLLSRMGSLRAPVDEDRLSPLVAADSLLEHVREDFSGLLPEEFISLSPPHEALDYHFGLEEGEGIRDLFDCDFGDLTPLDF
Method in brief: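 Measures reporter transcript levels via RT-PCR with capillary electrophoresis detection in HepG2 cells harboring cis-regulated reporter units; 24 h post-dose; bidirectional curve fitting with DMSO as baseline.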

[11] = ATG_E_Box_CIS: Attagene CIS-FACTORIAL HepG2 Assay for human Enhancer Box (E-box) (AID 2282936); settings: HepG2 E-box cis-reporter transcription, actives raise or lower the signal
Method in brief: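 First, HepG2 cells receive multiple cis-regulated reporter constructs by transient transfection. Next, chemicals are applied for 24 h. Finally, reporter mRNA is quantified via RT-PCR and capillary electrophoresis, with DMSO as baseline.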

[12] = ATG_M_61_CIS: Attagene CIS-FACTORIAL HepG2 Assay for M61 Transcription Factor (Internal Marker) (AID 2282937); settings: HepG2 Attagene CIS-FACTORIAL M61 internal marker reporter; actives raise or lower the signal
Method in brief: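 HepG2 cells transiently transfected with cis-element-driven multiple reporter transcription units, dosed for 24 h. Reporter mRNA measured by RT-PCR, 6-FAM primer-extension labelling, HpaI digestion and capillary electrophoresis; bidirectional fit versus DMSO baseline.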

[13] = ATG_EGR_CIS: Attagene CIS-FACTORIAL HepG2 Assay for human Early Growth Response 1 (EGR1) (AID 2282938); settings: HepG2 Attagene CIS-FACTORIAL EGR reporter mRNA; actives raise or lower the signal
Method in brief: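 HepG2 cells transiently transfected with cis-promoter-driven multiplexed reporter transcription units; reporter mRNA measured 24 h after compound dosing by RT-PCR, 6-FAM primer extension, HpaI digestion and capillary electrophoresis. Bidirectional fit versus DMSO baseline.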

[14] = ATG_M_19_CIS: Attagene CIS-FACTORIAL HepG2 Assay for M19 Transcription Factor (Internal Marker) (AID 2282939); settings: HepG2 Attagene CIS-FACTORIAL M19 internal marker reporter; actives raise or lower the signal
Method in brief: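 Background-control endpoint from a multiplexed HepG2 reporter panel. Cells carrying cis-regulated reporter constructs are treated 24 h, then reporter transcripts are amplified, fluorescently labelled and sized by capillary electrophoresis. DMSO defines baseline.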

[15] = ATG_Ets_CIS: Attagene CIS-FACTORIAL HepG2 Assay for human Erythroblast Transformation Specific (ETS) (AID 2282941); settings: HepG2 ETS cis-reporter transcription, actives raise or lower the signal
Method in brief: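 HepG2 cells transfected with multiple cis-regulated reporter units measuring endogenous ETS-driven transcription, 24 h after dosing. Reporter mRNA quantified by RT-PCR with capillary electrophoresis; bidirectional fit relative to DMSO.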

[16] = target: Hepatocyte nuclear factor 3-beta (Homo sapiens) (UniProt Q9Y261); assay: ATG_FoxA2_CIS: Attagene CIS-FACTORIAL HepG2 Assay for human Forkhead box A2 (FOXA2) (AID 2282942); settings: HepG2 cis-reporter transcription factor activity, 24 h; actives raise or lower the signal
Chain of Hepatocyte nuclear factor 3-beta (Homo sapiens) (Q9Y261 whole entry, looked up): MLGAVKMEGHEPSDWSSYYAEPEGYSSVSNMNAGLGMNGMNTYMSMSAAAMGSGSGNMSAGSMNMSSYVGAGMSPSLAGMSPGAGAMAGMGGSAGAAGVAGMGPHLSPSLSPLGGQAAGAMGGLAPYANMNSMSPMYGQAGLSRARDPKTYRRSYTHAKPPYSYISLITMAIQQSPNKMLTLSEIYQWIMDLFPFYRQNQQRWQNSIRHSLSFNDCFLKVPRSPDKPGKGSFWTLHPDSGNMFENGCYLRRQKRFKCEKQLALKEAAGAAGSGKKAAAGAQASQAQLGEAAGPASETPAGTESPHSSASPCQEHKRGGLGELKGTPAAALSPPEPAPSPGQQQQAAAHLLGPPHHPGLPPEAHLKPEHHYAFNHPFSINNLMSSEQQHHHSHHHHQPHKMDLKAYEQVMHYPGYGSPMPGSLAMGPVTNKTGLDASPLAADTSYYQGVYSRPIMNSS
Method in brief: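 HepG2 cells transiently transfected with multiple cis-regulated reporter transcription units, dosed for 24 h. Reporter mRNA measured by RT-PCR, 6-FAM labelling, HpaI digestion and capillary electrophoresis; bidirectional fitting against DMSO baseline.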

[17] = ATG_GATA_CIS: Attagene CIS-FACTORIAL HepG2 Assay for human GATA Binding Protein (AID 2282944); settings: HepG2 GATA cis-element reporter, Attagene multiplex mRNA; actives raise or lower the signal
Method in brief: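 Endogenous transcription factor activity was captured through cis-promoter-driven reporters in transfected HepG2 cells. After 24 h exposure, reporter transcripts were quantified by RT-PCR with fluorescent capillary electrophoresis, and responses fitted both directions against DMSO.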

[18] = ATG_GLI_CIS: Attagene CIS-FACTORIAL HepG2 Assay for human Zinc Finger Protein GLI1 (AID 2282945); settings: HepG2, Attagene cis-factorial reporter mRNA, GLI element; actives raise or lower the signal
Method in brief: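 Transiently transfected HepG2 cells report endogenous transcription factor activity via cis-element-driven reporter units. After 24 h compound exposure, reporter mRNA was measured by RT-PCR with capillary electrophoresis; bidirectional fitting against DMSO baseline.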

[19] = ATG_FoxO_CIS: Attagene CIS-FACTORIAL HepG2 Assay for human Forkhead box O (FoxO) (AID 2282943); settings: HepG2 Attagene cis-reporter, FoxO element, mRNA; actives raise or lower the signal
Method in brief: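 Read-out: fluorescence of 6-FAM-labelled reporter cDNA fragments resolved by capillary electrophoresis. Transiently transfected HepG2 cells were dosed for 24 h; activity fitted in both directions relative to DMSO controls.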

CCCCCNCCCCC
outcome [1]: inactive | outcome [2]: inactive | outcome [3]: inactive | outcome [4]: inactive | outcome [5]: inactive | outcome [6]: inactive | outcome [7]: inactive | outcome [8]: inactive | outcome [9]: inactive | outcome [10]: inactive | outcome [11]: inactive | outcome [12]: inactive | outcome [13]: inactive | outcome [14]: inactive | outcome [15]: inactive | outcome [16]: inactive | outcome [17]: inactive | outcome [18]: inactive

CC(C)=CCCC(C)=CCCC(C)=CCO
outcome [1]: inactive | outcome [2]: inactive | outcome [3]: inactive | outcome [4]: inactive | outcome [5]: inactive | outcome [6]: inactive | outcome [7]: inactive | outcome [8]: inactive | outcome [9]: inactive | outcome [10]: inactive | outcome [11]: inactive | outcome [12]: inactive | outcome [13]: inactive | outcome [14]: inactive | outcome [16]: inactive | outcome [19]: inactive | outcome [17]: inactive | outcome [18]: inactive

CCCCCCCCCCCCOCCO
outcome [1]: inactive | outcome [2]: inactive | AC50 [3]: 33.4 µM (active) | AC50 [4]: 51.7 µM (active) | AC50 [5]: 33.4 µM (active) | AC50 [6]: 50.2 µM (active) | AC50 [7]: 57.4 µM (active) | outcome [8]: inactive | outcome [9]: inactive | outcome [10]: inactive | outcome [12]: inactive | outcome [13]: inactive | outcome [14]: inactive | outcome [15]: inactive | AC50 [16]: 47.6 µM (active) | AC50 [19]: 56.6 µM (active) | outcome [17]: inactive | AC50 [18]: 60.7 µM (active)

NCCCCCCN
outcome [1]: inactive | outcome [2]: inactive | outcome [3]: inactive | outcome [4]: inactive | outcome [5]: inactive | outcome [6]: inactive | outcome [7]: inactive | outcome [8]: inactive | outcome [9]: inactive | outcome [10]: inactive | outcome [12]: inactive | outcome [13]: inactive | outcome [14]: inactive | outcome [15]: inactive | outcome [16]: inactive | outcome [19]: inactive | outcome [17]: inactive | outcome [18]: inactive

CN1Cc2c(N)cccc2C(c2ccccc2)C1 (stereo not drawn)
outcome [1]: inactive | outcome [2]: inactive | outcome [3]: inactive | outcome [4]: inactive | AC50 [5]: 59.1 µM (active) | outcome [6]: inactive | outcome [7]: inactive | outcome [8]: inactive | outcome [9]: inactive | outcome [10]: inactive | outcome [11]: inactive | outcome [12]: inactive | outcome [13]: inactive | outcome [14]: inactive | outcome [15]: inactive | outcome [16]: inactive | outcome [17]: inactive | outcome [18]: inactive

Fc1c(F)c(F)c(Br)c(F)c1F
outcome [1]: inactive | outcome [2]: inactive | outcome [3]: inactive | outcome [4]: inactive | outcome [5]: inactive | outcome [6]: inactive | outcome [7]: inactive | outcome [8]: inactive | outcome [9]: inactive | outcome [10]: inactive | outcome [11]: inactive | outcome [12]: inactive | outcome [13]: inactive | outcome [14]: inactive | outcome [16]: inactive | outcome [19]: inactive | outcome [17]: inactive | outcome [18]: inactive

O=C1CCCCCCCCCCCCCCO1
AC50 [1]: 120 µM (active) | outcome [2]: inactive | AC50 [3]: 100 µM (active) | AC50 [4]: 181 µM (active) | AC50 [5]: 145 µM (active) | AC50 [6]: 46.2 µM (active) | outcome [7]: inactive | outcome [8]: inactive | AC50 [9]: 100 µM (active) | outcome [10]: inactive | outcome [11]: inactive | outcome [12]: inactive | outcome [13]: inactive | outcome [14]: inactive | outcome [16]: inactive | outcome [17]: inactive | outcome [18]: inactive

C=O
outcome [1]: inactive | outcome [2]: inactive | outcome [3]: inactive | outcome [4]: inactive | outcome [5]: inactive | outcome [6]: inactive | outcome [7]: inactive | outcome [8]: inactive | outcome [9]: inactive | outcome [10]: inactive | outcome [12]: inactive | outcome [13]: inactive | outcome [14]: inactive | outcome [15]: inactive | outcome [16]: inactive | outcome [19]: inactive | outcome [17]: inactive | outcome [18]: inactive
